# FBA Mtb inh: Mtb FBA enzyme inhibitors, primary screen, biochemical, fluorescence, strain H37Rv | Fructose-bisphosphate aldolase (Mycobacterium tuberculosis (strain ATCC 25618 / H37Rv)), … | purified M. tuberculosis FBA, fluorescence read-out | inhibition, % at 1 µM | hit rate 2.3% among 360,000 | AID 588726, 2011; in the data active means inhibition above about 27%;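 further: 0% = vehicle and 100% = reference inhibitor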
# Rv3671c protease: Rv3671c serine protease inhibitors, primary screen, biochemical, fluorescence polarization, M. tuberculosis H37Rv; inhibition, % at 5.96 µM; P9WHR9; hit rate 0.048% among 320,000; AID 2606, 2010;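 further: extracellular domain of Rv3671c used as enzyme; 0% = enzyme with DMSO and 100% = no enzyme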
# Target sequence (P9WHR9 whole entry, looked up, the tested form may be a part): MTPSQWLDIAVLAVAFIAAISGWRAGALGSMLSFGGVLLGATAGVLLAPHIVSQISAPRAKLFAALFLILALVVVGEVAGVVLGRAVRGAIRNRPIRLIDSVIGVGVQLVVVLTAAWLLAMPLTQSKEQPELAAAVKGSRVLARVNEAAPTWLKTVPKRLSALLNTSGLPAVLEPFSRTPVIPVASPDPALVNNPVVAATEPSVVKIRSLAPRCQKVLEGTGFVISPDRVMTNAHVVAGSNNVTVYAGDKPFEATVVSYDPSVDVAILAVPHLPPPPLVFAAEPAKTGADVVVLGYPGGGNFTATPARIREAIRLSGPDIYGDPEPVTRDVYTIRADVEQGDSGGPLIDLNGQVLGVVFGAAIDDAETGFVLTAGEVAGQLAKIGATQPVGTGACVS
# Mtb UGM inh: M. tuberculosis UGM enzyme inhibitors, primary screen, biochemical, fluorescence polarization, single point; UDP-galactopyranose mutase (Mycobacterium tuberculosis (strain ATCC 25618 / H37Rv)), …; hit rate 0.06% among 320,000; purified UGM, fluorescence polarization probe displacement; inhibition, % at 10 µM; in the data active means inhibition above about 10%, passing the limit was not always enough; inconclusive means no clear call, values can overlap the other calls
# Mtb betalactam: beta-lactam sensitization of Mtb H37Rv, H37Rv. M. tuberculosis H37Rv growth with meropenem, percent inhibition. inhibition, % at 25 µM. hit rate 0.27% among 330,000. AID 434955, 2010; call rule not given here;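 further: growth measured after seven days incubation then overnight dye step; 0% = bacteria only wells and 100% = bacteria with antibiotic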
# GDH-TPI counter: GDH-TPI coupling enzyme inhibitors, primary screen, artefact control for M. tuberculosis FBA inhibitor project, biochemical, absorbance, full deck; GDH-TPI coupled enzyme counterscreen, NADH absorbance; inhibition, % at 4.8 µM; AID 588335, 2011; hit rate 1.2% among 360,000; in the data active means inhibition above about 30%;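 further: 0% = DMSO wells and 100% = wells lacking the enzyme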
# Rv3671c confirm: Rv3671c serine protease inhibitors, retest, confirmation, biochemical, fluorescence polarization, M. tuberculosis H37Rv; shares compounds with Rv3671c protease; inhibition, % at 5.96 µM; hit rate 40% among 140; AID 2761, 2010
# * marks the source's active call; other numbers are inactive results; ? = inconclusive; . = not tested or not shown. Only some compounds are listed: those with a hit (about 3.5% of all), similar ones and a draw of the others. Unless noted, no stated cut-off is given here; in the data, active means inhibition above about 38%; inactive means the rest.
SMILES,FBA Mtb inh,Rv3671c protease,Mtb UGM inh,Mtb betalactam,GDH-TPI counter,others
CC(C)OC(=O)c1cc2c(=O)[nH]c(C(Cl)(Cl)Cl)nc2o1,10,0,-1,-3,0,
Clc1ccc(-c2cnnc(-c3ccccn3)n2)cc1,1,11,0,0,5,
CCOC(=O)C1CCCN(C(=O)C2c3ccccc3Oc3ccccc32)C1 (configuration not stated),7,60*,23*,-4,10,Rv3671c confirm=10
CCCC(CC)Sc1nc2c([nH]1)c(=S)n(C)c(=O)n2C (configuration not stated),4,.,.,.,20,
CN(CC(=O)Nc1cccc(F)c1)C(=O)/C=C/c1ccc2ccccc2n1,1,-12,-1,-5,4,
COc1ccc(N/C=C(\C(C)=O)c2ccc(OC)c(OC)c2)cc1OC,0,89*,3,1,11,Rv3671c confirm=-11
Cc1cc(C(=O)N/N=C/C=C/c2ccc(Br)cc2)n[nH]1,0,-2,-2,5,42*,
CC(C(=O)Nc1ccncc1)(c1ccccc1)c1ccccc1,1,-8,0,0,-6,
CC(C)(C)OC(=O)N1CCC[C@H]1c1nnc(SCc2ccc(Cl)cc2)o1,2,1,2,-6,12,
COC(=O)Cc1[nH]nc2c1C(c1cc(OC)c(OC)c(OC)c1)C(C#N)=C(N)O2 (configuration not stated),1,40*,-2,1,5,Rv3671c confirm=-4
NC(=S)N/N=C/c1cccc(/C=N/NC(N)=S)c1,-1,-5,4,.,37*,
CCC(C)OC(=O)n1ccc(C(=O)Nc2nccs2)n1 (configuration not stated),0,55*,-5,5,1,Rv3671c confirm=49*
COc1ccc(/C=C/C(=O)OCC(=O)Nc2ccc(Cl)c(S(=O)(=O)N(C)C)c2)cc1OC,5,-17,1,9,13,
Cc1nn(-c2ccc(Br)cc2)c(=O)c2ccccc12,0,71*,3,-7,0,Rv3671c confirm=-5
CC(C)n1c(O)c(C=NCc2ccccc2)c(=O)[nH]c1=S,-4,0,0,9,40*,
Cc1cc(C)c2c(n1)nn1c(N3CCN(Cc4ccccc4)CC3)cc(C)nc21,114*,.,.,.,20,
CC(=O)O[C@@H]1[C@H](OC(=O)CC(C)C)c2c(ccc3ccc(=O)oc23)OC1(C)C,15,-18,5,-7,19,
O=C(NC1CCN(C(=O)c2cccc([N+](=O)[O-])c2)CC1)c1ccccc1,-1,144*,2,4,3,Rv3671c confirm=-4
CCCc1cc(=O)oc2cc(C)cc(OC(=O)c3ccco3)c12,-1,66*,1,10,2,Rv3671c confirm=84*
COc1cc(/C=N/Nc2cc(C)nc(NS(=O)(=O)c3ccccc3)n2)ccc1O,0,2,4,0,54*,
C=CCN1C(=O)/C(=c2\sc3nc(=O)c(Cc4ccc(OC)c(OC)c4)nn3c2=O)c2ccccc21,0,-2,-1,1,11,
O=C(c1ccc2[nH]c3c(c2c1)CCCC3)N1CCN(c2ccc(F)cc2)CC1,-1,12,1,58,4,
CC12CN3CC(C)(CN(C1)C3c1ccc(Cl)cc1Cl)C2O (configuration not stated),-1,0,0,6,-2,
CN(CCOc1ccc(Cl)cc1)C(=O)c1cccc(S(=O)(=O)N2CCN(c3ccc(F)cc3)CC2)c1,1,.,.,.,4,
O=C(N/N=C/c1c(O)ccc2ccccc12)Nc1ccccc1,.,40*,7,0,.,Rv3671c confirm=56*
SMILES,FBA Mtb inh,Rv3671c protease,Mtb UGM inh,Mtb betalactam,GDH-TPI counter,others
COc1cccc2c1C(=O)c1c(O)c3c(c(O)c1C2=O)C[C@](O)(C(C)=O)C[C@H]3O[C@@H]1C[C@@H](N)[C@@H](O)[C@@H](C)O1,-3,45*,33*,99,2,Rv3671c confirm=35
Clc1ccc(/C=N/c2c(-c3ccco3)nc3ccccn23)cc1,8,9,2,4,14,
O=C(c1ccc(Cn2c(=S)[nH]c3ccc(Br)cc3c2=O)cc1)N1CCN(C2CCCCC2)CC1,-3,-1,-1,99,4,
O=[N+]([O-])c1cc(/C=N\Nc2nc(-c3ccccc3)cs2)ccc1O,-3,5,-3,36,34*,
CN(C)c1ccc(CNC(=O)C2(C)Cc3c(-c4ccc5c(c4)OCO5)ccnc3O2)cc1 (configuration not stated),6,.,.,.,10,
Cc1ccc2nc(-c3ccccc3C)oc(=O)c2c1,-1,62*,0,12,9,Rv3671c confirm=75*
N#CCC(=O)Nc1ccc(C(=O)OCC(=O)Nc2ccccc2Sc2ccccc2)cc1,4,81*,-1,0,4,Rv3671c confirm=-78
Cc1cc(C)c(-c2cc(NC(=O)COC(=O)c3ccc(NC(=O)CC#N)cc3)n(-c3ccccc3)n2)cc1C,1,42*,-1,5,8,Rv3671c confirm=-197
COc1cc(N/C(N)=N/c2nc(C)cc(C)n2)cc(OC)c1,0,2,-1,-7,15,
CN(Cc1ccco1)S(=O)(=O)c1ccc(CN2C(=O)c3cccnc3C2=O)s1,-3,-7,-2,9,-3,
C#CCn1cc(/C=N/Nc2nc3ccccc3[nH]2)c2ccccc21,4,62*,-3,96,11,Rv3671c confirm=64*
CC(=O)N1CCN(C(=O)COC(=O)CNC(=O)c2ccccc2C)CC1,2,2,0,-13,5,
CC(C)(C)c1ccc(OCc2ccc(C(=O)NCc3cccnc3)o2)cc1,-6,-2,-1,-7,-3,
CCCOc1ccc(C2C(=O)N(C3CCCCC3)CC(=O)N2CCC)cc1OC (configuration not stated),31*,5,0,-7,-11,
CCc1nc2ccc(C(=O)NCCc3c[nH]c4ccccc34)cn2c1N(C)CCCc1ccccc1,-1,.,.,.,1,
CCOC(=O)c1cc2c(=O)n3ccccc3nc2n(C(C)C)c1=NC(=O)c1c(-c2c(F)cccc2Cl)noc1C,26,-10,2,5,3,
CCN(CC)C(=S)SCC(=O)NC12CC3CC(CC(C3)C1)C2,-1,151*,-1,7,13,Rv3671c confirm=-5
Cc1nc2ccccn2c1-c1ccnn1S(=O)(=O)c1ccc(F)cc1,-2,-2,-2,5,0,
CC(C)N(Cc1ccccc1)C(=O)COC(=O)c1c(F)cccc1F,-4,-1,-1,-6,-6,
Cc1ccc2nc(-c3cccs3)oc(=O)c2c1,-4,52*,-1,4,5,Rv3671c confirm=63*
COc1ccc(S(=O)(=O)N(C)c2ccc(C(=O)NCc3ccco3)cc2)cc1,-2,-4,-1,-15,2,
Cn1c(=O)c(NCCO)c2c3c(cccc31)C(=O)c1ccccc1-2,-2,122*,98*,-1,5,Rv3671c confirm=132*
CCn1c(CSc2nnc(-c3cccnc3)n2-c2ccccc2C)nc2cc(C(=O)O)ccc21,.,49*,1,0,.,Rv3671c confirm=64*
CCOc1cc(/C=C2/SC(=O)N(CC(=O)N3CCc4ccccc4C3)C2=O)ccc1OCC(=O)O,-2,1,-1,44,34*,
